Drawing on PubChem BioAssay (NCI), this text covers growth for nine compounds.

What all share (assay): NCI-60 one-dose screen, 48 h (100 = growth as untreated, 0 = no growth, -100 = all killed)
Holding throughout (conditions): 10 µM unless noted

In experiment [1] the test system is SR leukemia.
For experiment [2], the system named is RPMI-8226 leukemia.
Experiment [3] deals with OVCAR-8 ovarian.
The subject of experiment [4] is OVCAR-5 ovarian.
Experiment [5] concerns OVCAR-4 ovarian.
In experiment [6] the test system is SK-OV-3 ovarian.
The test system of experiment [7] is OVCAR-3 ovarian.
The subject of experiment [8] is HS 578T breast.
Experiment [9] deals with NCI/ADR-RES ovarian.
Experiment [10] has as its system BT-549 breast.
In experiment [11] the test system is MDA-MB-435 melanoma.
The subject of experiment [12] is SW-620 colon.
In experiment [13] the test system is MCF7 breast.
Experiment [14] has as its system HCT-116 colon.
The subject of experiment [15] is HCC-2998 colon.
Experiment [16] relates to KM12 colon.
The subject of experiment [17] is T-47D breast.

Molecules are shown by their SMILES. Compounds without any hit were thinned out: in the full panel of roughly 83,000, 20% have a hit.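 The endpoint reported here, percent growth, reads 100 for growth as untreated, 0 for no net growth and -100 for all cells dead.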 A number with no mark means an inactive call. The source made the active and inactive calls. How the source made its calls: active means growth percent below 10; inactive means the rest.

Turning to `Cn1cc(-c2ccc3occ(-c4cccc(-c5ccncc5)c4)c3n2)cn1`, the growth was 3.95% (active) in experiment [1]; 0.0083% (active) in experiment [2]; 7.42% (active) in [3]; 55.4% in experiment [4]; 36.5% in [5]; 31.8% in experiment [6]. Also, the growth is 18.4% in experiment [7]; -10.7% (active) in experiment [8]; 4.84% (active) in [9]; 10.9% in experiment [10]; -2.73% (active) in experiment [11]; 17.8% in experiment [12]. For the same compound, the growth in experiment [13] was 6.54% (active); in [14], 10.4%; in [15] it was 45%; in experiment [16] it was 12.4%.
On to `N#Cc1c(-c2ccc(Cl)cc2)nc(NN=Cc2cccc(Cl)c2)nc1N1CCOCC1`, for which the growth in experiment [1] is 8.74% (active); in experiment [2], 65.1%; in experiment [3], 96.7%; in [4] it was 103%; in [5] it was 94.3%; in experiment [6] it was 111%. In addition, the growth in experiment [7] is 87.4%; in experiment [8], 96.6%; in experiment [9], 89.2%; in [17] it was 76.6%; in experiment [10], 93.6%; in experiment [11] it was 92%. Also, the growth in [12] was 53.3%; in experiment [13], 85.9%; in [14] it was 70.8%; in [15], 105%; in [16], 84%.
Take `COC(=O)[C@@H](Cc1c[nH]c2ccccc12)NC(=O)[C@H](Cc1ccccc1)NCc1ccncc1`: the growth in [1] is 99.2%; in experiment [2], 84.6%; in experiment [3], 89.1%; in experiment [4], 101%; in [5], 98.7%; in [6] it was 94%. Besides, the growth is 101% in [7]; 99.3% in [8]; 99.9% in experiment [9]; 93.2% in experiment [17]; 113% in experiment [11]; 104% in experiment [12]. In addition, the growth in experiment [13] is 110%; in experiment [14], 87.4%; in experiment [15], 112%; in experiment [16], 96.5%.
As to `Cc1[nH]c(C(=O)Nc2ccc(C(N)=O)cc2OC(C)C)c(Cl)c1Cl`, the growth in experiment [1] was 79.2%; in experiment [2], 90.4%; in experiment [3], 101%; in experiment [4], 98.3%; in experiment [5], 98.2%; in [6] it was 96.4%. Further, the growth in [7] is 105%; in experiment [8] it was 88.7%; in [9] it was 112%; in experiment [17] it was 74.9%; in experiment [10], 95.4%; in experiment [11], 105%. Further, the growth in experiment [12] is 105%; in experiment [13], 88.7%; in [14], 98.3%; in experiment [15], 110%; in experiment [16], 98.5%.
On to `CN(C)c1ccc(Cc2cc(-c3ccccc3)nn(C/C(=N/O)c3ccccc3)c2=O)cc1`, for which the growth in [1] is 46.3%; in experiment [2], 28.2%; in experiment [3] it was 57.2%; in experiment [4], 89.7%; in experiment [5], 55.1%; in experiment [6], 94.6%. Moreover, the growth in experiment [7] was 56.2%; in experiment [8], 83.1%; in [9], 44.1%; in experiment [17], 11.8%; in [10], 61.2%; in [11], 38%. The growth in [12] is 62.1%; in [13] it was 29.1%; in experiment [14] it was 46%; in experiment [15] it was 81.2%; in experiment [16], 31.8%.
With `COc1cccc(NC(=O)c2sc3nc(C)c(C(=O)c4ccccc4)cc3c2N)c1`, the growth in experiment [1] was 45.4%; in experiment [2], 94.5%; in [3], 98.8%; in experiment [4] it was 97.5%; in experiment [5], 87.9%; in experiment [6], 41%. The growth in [7] is 92.9%; in [8], 72.9%; in experiment [9], 98.1%; in experiment [17], 88.6%; in experiment [11], 29.9%; in experiment [12] it was 91.4%. Also, the growth in [13] is 69.5%; in [14], 95.9%; in experiment [15], 109%; in experiment [16] it was 88%.
Regarding `O=C(CN1C(=O)NC2NC(=O)NC21)N/N=C/c1cccc([N+](=O)[O-])c1` (centres undefined), the growth in experiment [1] is 110%; in experiment [2], 110%; in experiment [3], 111%; in experiment [4] it was 105%; in [5], 105%; in experiment [6] it was 108%. Also, the growth is 108% in [7]; 107% in [8]; 101% in [9]; 107% in experiment [17]; 102% in [10]; 98.1% in [11]. Further, the growth in experiment [12] is 105%; in experiment [13] it was 91.8%; in experiment [14], 116%; in [15], 118%; in [16] it was 104%.
Take `CNC(=O)c1cc(Oc2cccc3nc(NC(=O)Nc4ccc(F)cc4F)ccc23)ccn1`: the growth is 18% in experiment [1]; 30.4% in [2]; 13.9% in experiment [3]; 70.3% in experiment [4]; -63.4% (active) in [5]; 35.3% in [6]. Further, the growth in [7] was 0.213% (active); in experiment [8] it was 5.37% (active); in experiment [9] it was 22.5%; in [17], 21%; in experiment [10], 45.5%; in experiment [11], 32.6%. Moreover, the growth was 59.7% in [12]; 37.8% in [13]; -33.1% (active) in experiment [14]; 70.2% in [15]; 57.7% in [16].
As to `Cn1cc(-c2nc(-c3c[nH]c4c(Cl)nccc34)cs2)c2ccccc21`, the growth is 73.7% in experiment [1]; 87.2% in [2]; 91.1% in experiment [3]; 120% in experiment [4]; 86.4% in [5]; 108% in experiment [6]. Besides, the growth in [7] was 107%; in [8] it was 108%; in experiment [9], 98%; in [10] it was 110%; in [11], 96.4%; in experiment [12], 99.4%. Moreover, the growth in [13] was 44.7%; in [14] it was 94.4%; in experiment [15] it was 94.5%; in [16] it was 95.9%.
